Screens as filed in PubChem BioAssay.
Shown are actives, neighbours in structure and some others; about 10% of the full set was active somewhere.
HEK293 tox – kills HEK 293 cells; HEK 293 viability, ATP luminescence (CellTiter-Glo), 48-72 h; actives 6.6% (n = 94,000); Potency, µM (top dose mostly 115 µM), for the others: at the highest dose activity change, negative = cytotoxicity, actives largely listed as inhibitors; further: on the % scale 0 is the no-effect control and ±100 the full control effect; nearly all actives have a fitted effect of over 60% in size
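Read-out: CellTiter-Glo ATP luminescence. Cells: HEK 293, 250 cells/well. Exposure: 48 or 72 hr, 37 degree Celsius.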
NIH3T3 tox – kills NIH 3T3 cells. NIH 3T3 viability, CellTiter-Glo ATP luminescence, 48-72 h. Potency, µM (series often up to 96.7 µM), without a hit: at the highest dose activity change, negative = cytotoxicity, hits mostly inhibitors. actives 4.3% (n = 94,000). AID 1345082; further: on the % scale 0 is the no-effect control and ±100 the full control effect; nearly all actives have a fitted effect of over 55% in size
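Cells were seeded at 400 per well, treated with pin-transferred compound, and kept 48 or 72 hr at 37 °C before CellTiter-Glo addition and luminescence imaging of cellular ATP.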
NPR1 antag – antagonists of human natriuretic peptide receptor Npr1; P16066; HEK293 hNpr1 GloSensor cGMP, ANP-stimulated luminescence; Potency, µM (top dose mostly 46.3 µM), for inactives: at the highest dose activity change, negative = inhibition, most hits filed as inhibitors; actives 1.6% (n = 76,000); calls by dose curve; further: on the % scale 0 is the no-effect control and ±100 the full control effect; nearly all actives have a fitted effect of over 60% in size
Target sequence (P16066 whole entry, looked up): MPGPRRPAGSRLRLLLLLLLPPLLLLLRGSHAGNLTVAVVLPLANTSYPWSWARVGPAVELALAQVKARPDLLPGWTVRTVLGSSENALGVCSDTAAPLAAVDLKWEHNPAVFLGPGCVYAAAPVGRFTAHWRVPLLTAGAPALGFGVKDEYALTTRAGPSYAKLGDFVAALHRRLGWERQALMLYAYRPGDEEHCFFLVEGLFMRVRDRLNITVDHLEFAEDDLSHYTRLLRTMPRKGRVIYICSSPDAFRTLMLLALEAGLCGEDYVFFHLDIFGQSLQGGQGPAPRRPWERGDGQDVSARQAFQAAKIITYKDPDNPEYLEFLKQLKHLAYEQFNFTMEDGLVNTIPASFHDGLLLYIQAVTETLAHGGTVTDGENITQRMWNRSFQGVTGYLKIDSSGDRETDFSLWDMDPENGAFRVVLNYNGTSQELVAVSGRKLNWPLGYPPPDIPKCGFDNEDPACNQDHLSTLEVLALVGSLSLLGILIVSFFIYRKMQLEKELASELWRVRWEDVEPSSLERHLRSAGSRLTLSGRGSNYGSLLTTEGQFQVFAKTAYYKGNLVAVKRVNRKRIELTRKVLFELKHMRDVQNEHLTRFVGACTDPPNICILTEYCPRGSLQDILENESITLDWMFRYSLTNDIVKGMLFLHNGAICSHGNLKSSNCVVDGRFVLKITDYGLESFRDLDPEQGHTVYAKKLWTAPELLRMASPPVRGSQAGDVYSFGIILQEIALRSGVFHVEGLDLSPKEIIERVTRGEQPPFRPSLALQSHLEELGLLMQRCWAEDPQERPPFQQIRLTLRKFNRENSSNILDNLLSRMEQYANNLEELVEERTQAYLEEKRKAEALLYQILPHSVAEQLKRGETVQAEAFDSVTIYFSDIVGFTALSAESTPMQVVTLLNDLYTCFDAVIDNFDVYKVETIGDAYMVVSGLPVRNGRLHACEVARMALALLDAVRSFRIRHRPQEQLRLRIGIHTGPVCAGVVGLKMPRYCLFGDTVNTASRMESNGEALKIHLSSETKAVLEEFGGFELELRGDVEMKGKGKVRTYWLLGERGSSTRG
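Compound pre-incubated 30 min at room temperature on GloSensor-loaded HEK293 cells stably carrying hNpr1 and the pGS-40F cGMP biosensor. Stimulation uses hNppA at 0.1 nM final; luminescence is taken at baseline and 20 min post-agonist.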
GPT2 inh – blocks human glutamate pyruvate transaminase 2 | Q8TD30 | Recombinant GPT2, coupled pyruvate oxidase/HRP Amplex Red fluorescence | Potency, µM (titrated, usually from 57.7 µM), for the others: at the highest dose activity change, negative = inhibition, hits mostly inhibitors | actives 0.25% (n = 100,000); further: on the % scale 0 is the no-effect control and ±100 the full control effect; nearly all actives have a fitted effect of over 60% in size
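GPT2 10ng/uL, a-KG 250uM, L-Ala 2mM, HEPES pH7.5 + 0.0001% Tween; 30 min RT. Then Amplex mix (PO/HRP/ThPP), 30 min RT dark, fluorescence. AOA 50uM used as positive control.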
FLuc inh-1 – Photinus pyralis luciferase inhibition; P08659; purified P. pyralis luciferase, luminescence, biochemical; Potency, µM (top dose mostly 115 µM), usual class: inhibitors; actives 2.5% (n = 76,000); AID 1347043; further: on the % scale 0 is the no-effect control and ±100 the full control effect; nearly all actives have a fitted effect of over 65% in size
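Inhibitors were tested against purified firefly luciferase in a biochemical, low-substrate format (both substrates at 10uM) and luminescence measured with a CCD imager.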
FLuc SDR -ATP – stabilizes firefly luciferase without ATP; shares compounds with FLuc inh-1; Purified FLuc-C-HiBiT, Nano-Glo HiBiT luminescence, no ATP; Potency, µM (top dose mostly 32.7 µM), without a hit: top-dose activation (signal gain), actives largely listed as activators; actives 7.8% (n = 1,300); AID 1963318; further: nearly all actives have a fitted effect of over 55% in size
FLuc SDR ATP – stabilizes firefly luciferase with ATP present; shares compounds with FLuc inh-1; purified FLuc-C-HiBiT + ATP, HiBiT complementation luminescence; Potency, µM (top dose mostly 32.7 µM), without a hit: at the highest dose activation (gain of signal), hits mostly activators; actives 8.7% (n = 1,300); AID 1963319;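 further: signal reports ligand binding via conformational change of the enzyme rather than luciferase catalysis; % of control where 0% means no effect; nearly all actives have a fitted effect of over 55% in size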
FLuc inh-2 – firefly luciferase enzyme inhibition. shares compounds with FLuc inh-1. purified FLuc-C-HiBiT enzyme, luciferin luminescence. Potency, µM (titrated, usually from 32.7 µM), without a hit: at the top dose activity change, negative = inhibition, hits mostly inhibitors. actives 42% (n = 1,300); further: on the % scale 0 is the no-effect control and ±100 the full control effect; nearly all actives have a fitted effect of over 70% in size
Npr1 antag conf – confirmation of human Npr1 natriuretic peptide receptor antagonists; shares compounds with NPR1 antag; HEK293 hNpr1 cGMP GloSensor luminescence, ANP-stimulated; Potency, µM (highest dose often 57.6 µM), inactives show at the highest dose activity change, negative = inhibition, hits mostly inhibitors; actives 76% (n = 1,400); AID 1347044; calls by dose curve; further: nearly all actives have a fitted effect of over 70% in size
Npr2 selectivity – selectivity test of Npr1 antagonists against human Npr2. Potency, µM (top dose mostly 57.6 µM), without a hit: at the highest dose activity change, negative = inhibition, most hits filed as inhibitors. HEK293 hNpr2 GloSensor cGMP luminescence, CNP-stimulated. actives 67% (n = 1,400). shares compounds with NPR1 antag; calls by dose curve; further: nearly all actives have a fitted effect of over 70% in size
FLuc inh counter – inhibits firefly luciferase, false Npr1 antagonist flag; shares compounds with NPR1 antag; Potency, µM (top dose mostly 57.6 µM), for the others: at the top dose activity change, negative = inhibition, hits mostly inhibitors; actives 0.7% (n = 1,400); purified FLuc enzyme, luminescence, Km substrate; further: 0% is about no effect
GloSensor ctrl – reduces cGMP signal in GloSensor control cells. shares compounds with NPR1 antag. HEK293 GloSensor cGMP, SNP-stimulated, luminescence. Potency, µM (highest dose often 57.6 µM), inactives show top-dose activity change, negative = inhibition, usual class: inhibitors. actives 69% (n = 1,400). AID 1347051; calls by dose curve; further: on the % scale 0 is the no-effect control and ±100 the full control effect; nearly all actives have a fitted effect of over 70% in size
Numbers without * were called inactive; i = inactive; ? = inconclusive; . = no result shown; [ ] = another dose, or the depositor's remark. Unless noted, the call rests on the fitted dose curve; in most records, active means well fitted curve in the direction sought with a large enough effect; inconclusive means small, poorly fitted or top-dose-only effect, or another doubt; inactive means no such curve, though single readings can be large; an effect the other way counts as inactive or inconclusive. Potency means the concentration at half of the fitted maximal effect.

SMILES	HEK293 tox	NIH3T3 tox	NPR1 antag	GPT2 inh	FLuc inh-1	FLuc SDR -ATP	FLuc SDR ATP	FLuc inh-2	others
O=C(CNC(=O)c1cccc(-c2ccsc2)c1)NCc1ccccc1F	i	-10%	.	-7%	.	.	.	.
Fc1cccc(-c2cnc(Nc3ccc(N4CCOCC4)cc3)c3c2CCO3)c1	?	?	-28%[70.6 µM]	-4%[88.5 µM]	10µM*	17%[49.3 µM]	10%[49.3 µM]	?
CCN(Cc1ccncc1)C(=O)CC(c1ccccc1)c1ccc2c(c1)OCO2 (centres undefined)	?	-23%	?	?	i	.	.	.	Npr1 antag conf=?;Npr2 selectivity=14µM*;FLuc inh counter=5%;GloSensor ctrl=5%
Cc1ccccc1C(=O)N1CCC(C(NC(=O)c2ccccc2Cl)C(=O)N2CCCCC2)CC1 (centres undefined)	-12%	-13%	-14%	-7%	i	.	.	.
O=C(Cc1cccc(F)c1)N1CCC2(CC1)NC(=O)N(Cc1ccccc1Cl)C2=O	?	?	?	i	i	.	.	.	Npr1 antag conf=?;Npr2 selectivity=-26%;FLuc inh counter=3%;GloSensor ctrl=-24%
O=C(c1cc[n+]([O-])cc1)N1CCC2(CCCN(CCC3CCCCC3)C2)C1 (centres undefined)	?	-27%	1%	-2%	i	.	.	.
CCN(CC)Cc1cnc2c(C(=O)NC3(C(N)=O)CCCC3)cnn2c1	i	-5%	4%	-23%	i	.	.	.
CCOc1ccccc1C(=O)N1CCC(Cc2nc(-c3ccc(F)cc3)no2)CC1	?	?	?	i	i	.	.	.
COc1cccc(-c2cccc(C(=O)N[C@H]3C[C@@H]4OCC[C@H]34)c2)c1	?	-10%	5%	1%	i	.	.	.
CN(C)C1CCN(c2ccc(-c3nc(CCCc4ccccc4)no3)cn2)CC1	28µM*	35µM*	-15%	-7%	5.6µM*	11%	13%	-17%
CCNC(=O)N[C@@H]1C=C[C@@H](c2c(C)nn(-c3ccc(F)cc3)c2C)C1	89µM*	?	20µM*	i	6.3µM*	26%[49.3 µM]	?	?
COc1cccc(CC(=O)Nc2ccc(-c3nc4ccccc4s3)cc2)c1	.	.	.	.	.	24%	19%	?
Cc1c(NC(=O)c2ccc(I)o2)cccc1-c1nc2ccccc2s1	.	.	.	.	.	27%	13%	7µM*
O=C(O)c1cnc(-c2ccc(F)cc2)nc1-c1ccncc1	0%	?	-10%	i	i	.	.	.
